Test system: EPHA1
Conditions: concentration: 1 μM, replicates: in singlicate; n = 1
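Further: KINOMEscan kinase panel screen.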

SMILES | %Inh [%]
O=C(Nc1ccc2c(c1)OCO2)NC1CCN(c2ccnc(NCc3ccc(F)cc3)n2)CC1 [GSK1379859] | 8
Nc1ncnc2c1ncn2-c1cccc(F)c1 [SKF-97560] | 11
COc1ccc(-c2cc3c(C)nc(N)nc3n([C@H]3CC[C@H](O)CC3)c2=O)cn1 | 12
COc1ccc(CNC(=O)NC2CCN(c3ccnc(Nc4ccc(F)cc4)n3)C2)cc1 (stereo not shown) [GSK1379706] | 0
Nc1ncnc2c1ncn2-c1cccc2ccccc12 [SKF-97184] | 0
COc1cccc(C2=C(N(C)c3ccccc3)C(=O)NC2=O)c1 [SB-334865] | 0
Nc1nc(N)c2nc(-c3ccccc3)[nH]c2n1 [SKF-12778] | 12
COc1cc2ncn(-c3cc(OCc4ccncc4Br)c(C(N)=O)s3)c2cc1OC [GW854278] | 25
Nc1n[nH]c2nnc(-c3ccccc3)c(-c3ccccc3)c12 [GW554060] | 15
Nc1nc(-c2ccccc2F)c(-c2ccnc3ccccc23)s1 [GW560459] | 0
Nc1nccc2scc(-c3ccc4c(c3)CCN4C(=O)Cc3ccccc3)c12 [GSK2576924] | 9
Cc1cccc(-c2cc(-c3c[nH]nc3-c3ccccn3)ccn2)c1 [GW679395] | 38
Cc1ccc(-c2ccc3c(ccc4sc5c(c43)NC[C@@H](C)N=C5N(C)C)n2)cn1 | 0
CCCNC(=O)Nc1ccc(Oc2ncnc3ccn(C)c23)cc1 | 0
CCCC(=O)Nc1n[nH]c2ncc(-c3cccc4ccccc34)cc12 [SB-642057] | 0
CCC(=O)c1c(-c2ccccc2)c2cc(Cl)ccc2c(=O)n1Cc1ccc(C(=O)O)cc1 | 0
COc1cc2ncn(-c3cc(OCCCc4ccccc4)c(C(N)=O)s3)c2cc1OC [GSK205189] | 0
Cc1cc(Nc2nc(-c3cccc(C)n3)nc3ccccc23)ccn1 [GW872411] | 0
COc1ccc(-c2cc3c(C)nc(N)nc3n([C@H]3CC[C@H](OCCO)CC3)c2=O)cn1 | 13
O=C(Nc1n[nH]c2nc(-c3ccccc3)c(Cl)cc12)C1CC1 [SB-734909] | 19
COc1cc2ncn(-c3cc(OCc4ccc(S(C)(=O)=O)cc4)c(C(N)=O)s3)c2cc1OC [GW869979] | 0
CN1C(=O)C(Nc2ccccc2)=C(c2ccccc2)C1=O [SB-300079] | 0
